Results reported in the supplement of paper PMC6555819.

Test system: PPARg:RXRa 90nM:30nM, anti-RXR (NR concentration 90 nM, RXRa partner concentration 30 nM)
Experiment: PBM binding z-score (relative to random genomic background probes); higher = stronger binding; sequences stand for … in GC…GCGATTGACAGCGTAGAATGAAGG
Summary of the method: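 Ligand-free nuclear receptor dimers were applied to custom Agilent 4×180K protein-binding microarrays whose double-stranded probes carried direct-repeat seeds, single-nucleotide variants, half-site ablations and random human genomic background sequences in 34-nt variable regions. Incubation lasted 1 h. Binding z-scores were computed against the random background probes from regression-normalized fluorescence.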

In order of rising PBM binding z-score:
1. GCTGCTACGTCAGGTTGGTCAGCTAACGGGTACG  -0.888
2. ACAGACAGGTGAGTGAAGGTAAATCAGCTGGACG  -0.384
3. AACTCTAGGTAAGACTCAGTTCAGTGAAGAACGC  -0.258
4. CGTCCAAGGACAGAGAGGTCAGTGAATGCCGAGT  -0.223
5. ATACCAAGGCGATCGTGAGGTCGTTGATACTAAC  -0.191
6. CAGCCTAGGTCAGGTCCAGTATAGGAGGAACGTT  0.231
7. GCGACTGGGGCAAAGCAGGTGACCATAAGGTTGG  0.239
8. GGAACGAGGGCAAGTTGATAGCCGAGTTTGATGG  0.405
9. ATCGAAAGGTGGTGAGGTGAGTATACAGAAAGGC  0.438
10. ATCTTTAGGTAAAGATAGTTCAGTGAATGCAAAT  0.506
11. ACTATAAGTTGACTTAGGGCAACCGATACGACGC  0.54
12. GCGACTGGGGCAAAGCAGCTTACCATAAGGTTGG  0.688
13. CTCGAAAGGTCGGTTCAGGTGAGTATACGGATAA  0.769
14. ACAATGAGGTTATACGTAGATCAGGGAAGAAAGT  0.925
15. CGAACGAGGGCATGAGTTGATAGAAAATGCCGAT  0.956
16. TAGCCTAGGTCATGCGGGCCAGTTTAGTGTCGGC  1.01
17. TGAATGAGGTTATAAGATCAGGGGACGTTGCAAA  1.28
18. CGAACTAGGTTATCCAGGACAGTGAATACATTGA  1.4
19. TCTCGGAGGACACGAAAGGCCAGAGCTCGACATC  1.56
20. CCGACTGGGCCAAGGTCATTGATCAGTCAAAGCA  2.11
21. CCTACTGGGCCATTTAGAGGTCATTGATCATATG  2.11
22. TTAATGAGGTTATAAGATCAGGGAACGTTGCAAA  2.32
23. TCTCGGAGGACAAGAAAGGTCAGAGCTCGACATC  2.37
24. ACCGAAAGGTCGAGGTGAGTATAGAGAAAGGGAA  2.51
25. TCAGACAGGTGAAGGTAACTCACGTACGCAGTCG  2.75
26. TCATATAAGTAAAGGTGAAAGTCGAACGATATGA  3.46
27. TCTGATAGGTCAACGATGGTCAGCTAATCTGCTA  4.21
28. CATGCTAGGTCAATGGTCAGCTAAAGCAGCTCGC  4.38
29. CCTTACGGGTCACGAGGTTTTAGCACGACGAGCG  4.7
30. AGAACGAGGTCAATGAGTTGATAGCACGGGTGGC  5.11
31. ATATGTAGGTTAGCGGGTCATTCAGTTTGCGCAT  5.16
32. CCTTACGGGTCACGAGGTTCTAGCACGACGAGCG  5.36
33. CGAATTAGGTCATCCAGGACAGTGAATACATTGA  6.07
34. TAGCCTAGGTCATGGGTCAGTATACCACGCGAAC  6.14
35. CAAACTAGGTCACGAAAGCTCAAAGTCGAATGAC  7.12
36. CAAACTAGGTCACTGAGGTCAAAGTCCGTGCGTA  7.61
37. CAAACTAGGTCACAGAGGTCATAGTCCGTGCGTA  7.77
38. CGTCCAAGGTGAAAGGTCAGTGAAGAGATGACGG  8.46
39. CAAACTAGGTCACGCAAGGTCAAAGTCGAATGAC  8.64
40. GCTTACGGGTCAAAGGTTATAGCGTGAATAGAAT  9.99
